In the library only some 2.7% were active in any assay of this set; here they are far more common.
GLP-1R agonist: agonists of human GLP-1 receptor. HEK293 GLP-1R CRE-luciferase, luminescence, 4-6 h; cells express a hypersensitive GLP-1R form. Potency, µM (series often up to 45.6 µM), for the others: at the top dose activation, actives largely listed as activators. 380,000 compounds, 0.007% hits; further: potency means the concentration at half of the fitted maximal effect; % of control where 0% means no effect
TrxR1 inh-1: inhibitors of rat thioredoxin reductase 1. O89049. recombinant rTrxR1, NADPH fluorescence consumption, selenite substrate. Potency, µM (series often up to 114 µM), for inactives: at the highest dose activity change, negative = inhibition, usual class: inhibitors. 390,000 compounds, 1% hits; further: potency means the concentration at half of the fitted maximal effect; on the % scale 0 is the no-effect control and ±100 the full control effect; nearly all actives have a fitted effect of over 65% in size
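Rat TrxR1 (90 nM in the dispensed reagent) was pre-reduced with 400 uM NADPH for 5 min at room temperature, then incubated with compound for 15 min. After 400 uM selenite was added, NADPH fluorescence (Ex 340/Em 450 nm) was followed for 8 min.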
mIDH1 inhibitor: blocks human mutant IDH1 R132H enzyme | 390,000 compounds, 0.093% hits | IDH1-R132H enzyme, NADPH consumption, diaphorase/resazurin fluorescence | Potency, µM (highest dose often 76.6 µM), inactives show at the highest dose activity change, negative = inhibition, most hits filed as inhibitors; further: potency means the concentration at half of the fitted maximal effect; on the % scale 0 is the no-effect control and ±100 the full control effect; nearly all actives have a fitted effect of over 65% in size
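IDH1-R132H (0.5 ug/mL dispensed) in pH 7.5 Tris buffer was preincubated 30 min with compound, then given a substrate mix of 0.016 mM NADPH and 2 mM alpha-KG for 80 min at room temperature; remaining NADPH was read by diaphorase/resazurin fluorescence.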
GLP1R cytotox: cytotoxicity in counter-screen for GLP-1R inverse agonists; HEK293 cAMP-luciferase reporter cells, luminescence, 24 h; Potency, µM (top dose mostly 38.3 µM), for the others: top-dose activity change, negative = inhibition, most hits filed as inhibitors; 410,000 compounds, 0.13% hits;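 further: loss of luciferase light is scored as toxicity; potency means the concentration at half of the fitted maximal effect; on the % scale 0 is the no-effect control and ±100 the full control effect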
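A 23 nL compound transfer followed 12 hours of cell culture at 37 deg C; exposure then lasted 24 hr. Luciferase assay detection reagent was dispensed and plates read for luminescence after a 12 min room-temperature wait.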
TrxR1 substrate: is turned over as a substrate by rat TrxR1; AID 588456; purified TrxR1 substrate turnover, NADPH consumption readout; 390,000 compounds, 0.01% hits; Potency, µM (doses to about 114 µM), without a hit: top-dose activity change, negative = substrate turnover; further: potency means the concentration at half of the fitted maximal effect; on the % scale 0 is the no-effect control and ±100 the full control effect; nearly all actives have a fitted effect of over 50% in size
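Rat TrxR1, dispensed at 90 nM, was prereduced with 400 uM NADPH (final) for 5 min at ~22 deg C, then incubated with compound 15 min before 400 uM selenite. A first-read NADPH fluorescence drop versus no-compound background flagged substrates.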
GLP1R inv ag: inverse agonists of human GLP-1 receptor. AID 624417. Potency, µM (doses to about 38.3 µM), inactives show at the top dose activity change, negative = inhibition, most hits filed as inhibitors. 410,000 compounds, 1.6% hits. HEK293 GLP-1R CRE-luciferase, luminescence, 24 h; GLP-1R form is constitutively active. P43220; further: potency means the concentration at half of the fitted maximal effect; on the % scale 0 is the no-effect control and ±100 the full control effect; nearly all actives have a fitted effect of over 55% in size
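Luminescence readout: a drop in cAMP-driven luciferase signal flags inverse agonism at a constitutively active GLP-1R stably expressed in HEK293. Compound exposure lasted 24 hr at 37 deg C, 5% CO2.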
TRb-SRC2 inh: disrupts human TRb binding to SRC2 peptide in AlphaScreen | shares compounds with TrxR1 inh-1 | AlphaScreen TRb LBD-SRC2 peptide binding, luminescence | Potency, µM | 30 compounds, 50% hits; calls by dose curve
HepG2 tox: HepG2 cytotoxicity, 72 h ATP readout. 40 compounds, 50% hits. HepG2 viability, ATP luminescence (CellTiter-Glo), 72 h. AID 2447. Potency, µM. shares compounds with TrxR1 inh-1; calls by dose curve
AR SRC2 FP: disrupts human androgen receptor binding to SRC2 peptide. AR-LBD Tx-SRC2-3 fluorescence polarization, 3 h. shares compounds with TrxR1 inh-1. calls only. AID 2448. 25 tested, under 10 active; call rule not given here
Target sequence (P10275 whole entry, looked up, the tested form may be a part): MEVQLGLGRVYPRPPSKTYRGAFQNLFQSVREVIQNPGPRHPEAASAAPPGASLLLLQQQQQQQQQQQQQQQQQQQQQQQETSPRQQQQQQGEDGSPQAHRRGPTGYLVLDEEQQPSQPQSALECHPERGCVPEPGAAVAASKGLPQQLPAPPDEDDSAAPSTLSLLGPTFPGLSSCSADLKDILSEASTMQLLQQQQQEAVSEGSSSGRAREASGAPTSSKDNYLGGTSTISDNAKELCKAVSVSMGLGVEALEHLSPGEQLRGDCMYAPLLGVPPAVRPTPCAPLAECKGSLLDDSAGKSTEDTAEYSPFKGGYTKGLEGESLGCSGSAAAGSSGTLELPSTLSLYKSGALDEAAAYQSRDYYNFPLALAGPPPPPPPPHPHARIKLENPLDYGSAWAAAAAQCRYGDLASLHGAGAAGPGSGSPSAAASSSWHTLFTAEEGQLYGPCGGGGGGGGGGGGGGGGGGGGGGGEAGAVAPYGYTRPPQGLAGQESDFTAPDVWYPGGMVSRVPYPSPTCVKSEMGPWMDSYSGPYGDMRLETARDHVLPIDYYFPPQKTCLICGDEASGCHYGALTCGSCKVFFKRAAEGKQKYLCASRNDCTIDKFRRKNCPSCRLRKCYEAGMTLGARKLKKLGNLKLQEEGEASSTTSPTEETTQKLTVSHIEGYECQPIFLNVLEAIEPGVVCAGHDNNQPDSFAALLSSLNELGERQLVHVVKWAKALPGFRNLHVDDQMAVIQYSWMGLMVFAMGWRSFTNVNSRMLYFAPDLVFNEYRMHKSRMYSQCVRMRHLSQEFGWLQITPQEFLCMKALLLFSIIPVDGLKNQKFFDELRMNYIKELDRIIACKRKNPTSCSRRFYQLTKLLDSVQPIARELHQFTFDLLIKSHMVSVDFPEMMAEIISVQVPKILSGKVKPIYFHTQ
PPARg DRIP2 FP: PPARg-DRIP2 (human) interaction inhibition, selectivity | shares compounds with TrxR1 inh-1 | PPARg LBD / Texas Red DRIP-2 peptide, fluorescence polarization, 3 h | Potency, µM | 25 tested, under 10 active; calls by dose curve
VDR SRC2 FP: VDR-SRC2 (human) interaction inhibition, selectivity | VDR LBD/SRC2-3 peptide, fluorescence polarization, 3 h | 25 tested, under 10 active | Potency, µM | AID 2455 | shares compounds with TrxR1 inh-1; calls by dose curve
TRb SRC2 FluoFP: disrupts human TRb binding to fluorescein-SRC2 peptide; shares compounds with TrxR1 inh-1; TRb LBD / fluorescein-SRC2 peptide, fluorescence polarization; Potency, µM; 20 tested, under 10 active; call rule not given here
GR inh: inhibits human glutathione reductase in TrxR1 counterassay | shares compounds with TrxR1 inh-1 | 55 tested, under 10 active | purified GR, DTNB reduction absorbance 405 nm kinetic | activity change, negative = inhibition, % at 57.1 µM
TrxR1 inh-2: validation of rat thioredoxin reductase 1 inhibitors; shares compounds with TrxR1 inh-1; 55 compounds, 50% hits; Potency, µM, actives largely listed as inhibitors; recombinant TrxR1, NADPH fluorescence consumption, selenite substrate
TrxR1 insulin: inhibits TrxR1-driven insulin reduction; Potency, µM; TrxR1 Trx-coupled insulin reduction, NADPH absorbance 340 nm; shares compounds with TrxR1 inh-1; 55 compounds, 20% hits; AID 652037;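 active means compounds with a measured potency under 100 micromolar; inconclusive means filed, but no rule given; inactive means potency at or above that, or unmeasurable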
TrxR1 inh-3: rat thioredoxin reductase 1 inhibition, DTNB assay; shares compounds with TrxR1 inh-1; 55 compounds, 90% hits; purified TrxR1, DTNB reduction, A412; Potency, µM;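 active means a half-inhibiting concentration could be measured and was below 100 µM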
Starred values were filed as active, the others as inactive; i = inactive; ? = inconclusive; . = not tested or not shown; ! = repeats disagree; [ ] = dose if it differs, or a comment. Unless noted, the call rests on the fitted dose curve; in most records, active means well fitted curve in the direction sought with a large enough effect; inconclusive means small, poorly fitted or top-dose-only effect, or another doubt; inactive means no such curve, though single readings can be large; an effect the other way counts as inactive or inconclusive.

SMILES	GLP-1R agonist	TrxR1 inh-1	mIDH1 inhibitor	GLP1R cytotox	TrxR1 substrate	GLP1R inv ag	TRb-SRC2 inh	HepG2 tox	TRb SRC2 FluoFP	GR inh	TrxR1 inh-2	TrxR1 insulin	TrxR1 inh-3	others
O=C1N/C(=C/c2ccc(N3CCOCC3)o2)C(=O)N1c1ccccc1	-6%	7.1µM*	2%	?	-3%	?	.	.	.	-13	2.1*	i	2.1µM*
COCCNC(=O)c1ccc(-c2nc(CS(=O)(=O)c3ccccc3)c(C)o2)cc1	.	29%	-9%	0%	167%	-14%	.	.	.	.	.	.	.
CCOC(=O)C1=C(C)N(CCCCCC(=O)O)C(=O)NC1c1ccc(Cl)cc1 (stereo unspecified)	1%	23%	5%	6%	4%	3%	.	.	.	.	.	.	.
CC1CCN(C(=O)COC(=O)c2ccc(S(C)(=O)=O)c([N+](=O)[O-])c2)CC1	.	.	.	.	.	.	.	20µM*	.	.	.	.	.
C=C[C@@H]1c2cc(C)ccc2N(S(=O)(=O)c2ccc(C)cc2)[C@H](c2ccccc2)C1(C#N)C#N	-7%	8%	-5%	19%	-8%	1%	.	.	.	.	.	.	.
O=c1c(Br)c(Br)cnn1-c1ccccc1	-4%	?	5%	?	11%	?	.	.	.	.	.	.	.
Cc1ccc(C2C(C(=O)c3cc4ccccc4o3)=C(O)C(=O)N2CCN2CCOCC2)cc1 (stereo unspecified)	-6%	45µM*	-6%	2%	-6%	14%	.	.	.	?	?	i	0.33µM*
Fc1ccc(/C=C2\CCCC3=C2Nc2ncnn2C3c2ccc(F)cc2)cc1 (stereo unspecified)	-37%	0.71µM*	-3%	-17%	1%[57.1 µM]	?	.	.	.	-16	3*	i	0.25µM*
CS(=O)(=O)c1ccc(C(=O)OCC(=O)NC(=O)NC2CCCCC2)cc1[N+](=O)[O-]	.	7.1µM*	.	.	-4%	.	17µM*	i	14µM*	.	.	.	.	AR SRC2 FP=i;PPARg DRIP2 FP=?;VDR SRC2 FP=49µM*
COc1ccccc1C1NC(c2ccc3c(c2)OCO3)=CC(c2cc(Br)ccc2O)N1 (stereo unspecified)	.	-30%	.	.	2%	.	.	.	.	.	.	.	.
COc1ccc(CCNC(=O)Cn2c(=O)n(-c3cc(OC)c(OC)c(OC)c3)c(=O)c3ccccc32)cc1OC	.	22%	-7%	-2%	8%[2.29 µM]	-3%	.	.	.	.	.	.	.
Cc1ccc(F)cc1NC(=O)COC(=O)c1ccc(S(C)(=O)=O)c([N+](=O)[O-])c1	.	2µM*	.	.	1%	.	i	13µM*	i	.	.	.	.
CCOc1cccc(C2C=C(c3ccc4c(c3)OCO4)NC(c3ccc(Br)cc3)N2)c1O (stereo unspecified)	.	-10%	.	.	6%[0.0914 µM]	.	.	.	.	.	.	.	.
Cc1cccc(N(CC(=O)N(C)Cc2ccccc2)S(=O)(=O)c2ccccc2)c1C	-5%	15%	7%	-4%	-2%	?	.	.	.	.	.	.	.
Cc1cc(C)n(CCc2nc3c4ccccc4nc(N4CCN(c5cccc(C)c5C)CC4)n3n2)n1	.	-5%	-5%	-9%	-6%	6%	.	.	.	.	.	.	.
C[C@@H]1CC=C[C@H]2[C@H]1C(=O)N(Cc1ccccc1)[C@H]2c1ccc2ccccc2c1Br	0%	16µM*	3%	-12%	-9%	?	.	.	.	-11	5.3*	i	0.95µM*
CC1CCN(C(=O)C(C)OC(=O)c2ccc(S(C)(=O)=O)c([N+](=O)[O-])c2)CC1 (stereo unspecified)	.	11µM*	.	.	5%	.	7.3µM*	i	3.6µM*	.	.	.	.	AR SRC2 FP=i;PPARg DRIP2 FP=i;VDR SRC2 FP=i
CC(CCc1ccccc1)NC(=O)Cn1c(=O)nc(-c2ccccc2F)c2cc(Cl)ccc21 (stereo unspecified)	.	8%[57.1 µM]	-11%	0%	4%[57.1 µM]	-14%	.	.	.	.	.	.	.
CCC(C)(C)n1nnnc1C(c1ccc(O)c(OC)c1)N1CCc2ccccc2C1 (stereo unspecified)	7%	0.079µM*	11%	-1%	7%	-20%	.	.	.	8	0.34*	i	0.011µM*
COc1cccc(CNC(=O)COC(=O)c2ccc(S(C)(=O)=O)c([N+](=O)[O-])c2)c1	.	1.3µM*	.	.	0%	.	i	i	i	.	.	.	.	AR SRC2 FP=i;PPARg DRIP2 FP=i;VDR SRC2 FP=i
O=C(c1ccc(-c2ccc([N+](=O)[O-])cc2)o1)N1CCCCCCC1	-2%	5µM*	-10%	-24%	-11%	?	.	.	.	-19	4.7*	i	1µM*
CS(=O)(=O)c1ccc(C(=O)OCC(=O)NCC2CCCO2)cc1[N+](=O)[O-] (stereo unspecified)	.	3.5µM*	.	.	2%	.	i	?	i	.	.	.	.	AR SRC2 FP=i;PPARg DRIP2 FP=i;VDR SRC2 FP=i
Cn1cccc1C(=O)NC(=O)COC(=O)c1ccc(S(C)(=O)=O)c([N+](=O)[O-])c1	-5%	4.5µM*!	8%	?	-3%	?	27µM*	?	?	.	.	.	.	AR SRC2 FP=i;PPARg DRIP2 FP=52µM*;VDR SRC2 FP=?
